# pKd: −log10 of the molar value.
# How the values were obtained:
# MRCKB = test system: T1, MRCKB
# T1 construct: gene CDC42BPB
# NIK = test system: T2, NIK
# T2 construct: gene MAP3K14
# NIM1 = test system: T3, NIM1
# T3 construct: gene MGC42105
# OSR1 = test system: T4, OSR1
# T4 construct: gene OXSR1
# 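Note: kd values determined as follow-up on hits from a single-replicate KINOMEscan panel screen.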
structure (smiles),measurement,setting,value
C[C@@H]1CCN(C(=O)CO)C[C@@H]1N(C)c1ncnc2[nH]ccc12,pKd,MRCKB,< 5.00
same,pKd,NLK,< 5.00
O=C(Nc1n[nH]c2nc(-c3ccco3)c(Br)cc12)c1ccc(CN2CCCC2)cc1.O=C(O)[C@H](O)[C@@H](O)C(=O)O [SB-742352],pKd,MYLK2,6.92
same,pKd,MYLK,5.89
Nc1nc(-c2cccnc2)c(-c2ccnc3ccccc23)s1 [GW684083],pKd,MYLK4,6.31
CN1c2ccc(-c3ccc(C(=O)NCCO)cc3)cc2-c2[nH]ncc2S1(=O)=O,pKd,MYLK,6.32
COC(=O)c1c(-c2ccccc2)c2cc(Cl)ccc2c(=O)n1Cc1ccc(S(C)(=O)=O)cc1,pKd,NEK2,< 5.00
CNc1nccc(-c2c(-c3ccc(F)cc3)ncn2CCCN2CCOCC2)n1 [SB-222516],pKd,NEK5,< 5.00
CS(=O)(=O)CCNCc1ccc(-c2ccc3ncnc(Nc4ccc(OCc5ccccc5)c(Cl)c4)c3c2)o1.Cl [GW574783],pKd,NIK,< 5.00
CC(=O)Nc1n[nH]c2ncc(-c3ccccc3)cc12 [SB-548492],pKd,NIM1,< 5.00
CNc1nccc(-c2c(-c3ccc(F)cc3)ncn2C2CCN(C)CC2)n1 [SB-222903],pKd,NLK,6.89
CCCc1ccc(S(=O)(=O)NC2CCN(c3ccnc(Nc4ccc(OC)cc4)n3)C2)cc1 (stereo not drawn) [GSK1379737],pKd,OSR1,< 5.00

# Source: paper PMC5540273 (PLoS ONE, 2017)
